Screening results from PubChem BioAssay.
Hits are enriched below; roughly 2.4% of the tested compounds scored in any of these assays.
Wnt bcat act – activators of Wnt/beta-catenin signaling; Wnt/beta-catenin reporter cell assay, activator, plate reader; activation, % at 9.35 µM; actives 1.2% (n = 300,000); AID 743398; in the data active = activation above about 30%, passing the limit was not always enough
Dyrk1A ADPGlo – blocks rat Dyrk1A kinase activity. Q63470. ADP-Glo luminescence, NFATc1 peptide. inhibition, % at 12.5 µM. actives 0.43% (n = 310,000)
INS-1E GSIS act – GLuc luminescence reporter in INS-1E cells, primary screen for activators of glucose-dependent secretion of insulin; activation, % at 16.6 µM; actives 0.61% (n = 370,000); INS-1E GLuc reporter insulin secretion, 2-3 h;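 active = lowest replicate activation of at least 40%, so every replicate reaches that level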
miR122 inh – blocks miR-122 activity in Huh7 sensor cells; Huh7 miR-122 Renilla luciferase sensor, 48 h; neutral wells = 0, positive control = 100; activation (reporter increase), % at 12.5 µM; actives 0.3% (n = 340,000); AID 602342;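 active = mean replicate activation score at least 90 and every replicate individually at or above 90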;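 also: higher luciferase means less miR-122 activity so hits act as miR-122 inhibitors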
NSD2 inh – blocks human histone methyltransferase NSD2; O96028; NSD2 peptide methylation, AlphaScreen, 120 min; inhibition, % at 12.5 µM; actives 0.54% (n = 310,000); AID 743445
Target sequence (O96028 whole entry, looked up): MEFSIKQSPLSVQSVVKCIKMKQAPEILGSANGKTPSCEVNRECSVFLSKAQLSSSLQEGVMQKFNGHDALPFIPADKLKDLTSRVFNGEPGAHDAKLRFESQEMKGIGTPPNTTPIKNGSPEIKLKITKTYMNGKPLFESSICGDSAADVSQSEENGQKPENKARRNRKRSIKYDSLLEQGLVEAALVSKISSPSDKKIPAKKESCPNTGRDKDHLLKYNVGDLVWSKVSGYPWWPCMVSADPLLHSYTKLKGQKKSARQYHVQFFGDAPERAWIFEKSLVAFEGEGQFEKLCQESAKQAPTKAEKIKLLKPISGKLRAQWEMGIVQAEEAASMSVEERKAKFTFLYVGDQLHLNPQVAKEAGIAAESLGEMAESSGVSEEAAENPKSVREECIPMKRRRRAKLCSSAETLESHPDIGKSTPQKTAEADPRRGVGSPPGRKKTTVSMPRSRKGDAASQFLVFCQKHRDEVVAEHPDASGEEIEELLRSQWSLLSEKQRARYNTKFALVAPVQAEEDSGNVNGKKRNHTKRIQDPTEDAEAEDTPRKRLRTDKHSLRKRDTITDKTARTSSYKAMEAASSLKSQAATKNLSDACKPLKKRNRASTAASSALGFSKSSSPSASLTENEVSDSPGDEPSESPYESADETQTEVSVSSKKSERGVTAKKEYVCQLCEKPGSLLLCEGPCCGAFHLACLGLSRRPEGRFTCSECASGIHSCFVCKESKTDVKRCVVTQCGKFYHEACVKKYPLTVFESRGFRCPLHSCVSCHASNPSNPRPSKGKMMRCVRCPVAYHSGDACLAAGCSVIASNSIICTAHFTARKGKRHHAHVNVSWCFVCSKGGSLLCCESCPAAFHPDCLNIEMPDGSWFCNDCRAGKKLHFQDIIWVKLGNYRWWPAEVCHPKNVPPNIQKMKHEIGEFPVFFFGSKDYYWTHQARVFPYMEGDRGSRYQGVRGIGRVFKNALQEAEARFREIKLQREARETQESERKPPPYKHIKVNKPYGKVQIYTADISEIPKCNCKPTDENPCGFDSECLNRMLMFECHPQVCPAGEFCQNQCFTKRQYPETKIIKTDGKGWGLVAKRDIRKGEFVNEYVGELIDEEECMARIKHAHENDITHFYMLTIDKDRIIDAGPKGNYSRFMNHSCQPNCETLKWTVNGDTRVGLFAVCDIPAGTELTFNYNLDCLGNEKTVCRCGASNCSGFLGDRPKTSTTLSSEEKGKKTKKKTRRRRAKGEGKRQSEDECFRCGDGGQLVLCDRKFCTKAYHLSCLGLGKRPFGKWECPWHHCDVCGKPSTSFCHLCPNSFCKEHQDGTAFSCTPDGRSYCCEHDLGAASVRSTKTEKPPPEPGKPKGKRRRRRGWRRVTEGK
MITF act – increases MITF-driven TRPM1 promoter luciferase signal. activation, % at 12.5 µM. SK-MEL-5 TRPM1-promoter luciferase, 24 h; % of positive control, neutral wells = 0. actives 0.75% (n = 300,000);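 active = mean activation of at least 80% with every replicate also reaching 80%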
Alpha artifact – AlphaScreen assay artifact in NSD2 counter-screen. actives 9.4% (n = 1,500). AC35, µM (highest dose often 10 µM). AlphaScreen artifact counterscreen, preloaded methylated H4 peptide. shares compounds with NSD2 inh; call rule not given here
Numbers stand for hits. Rule as the data show it, unless noted: active = inhibition above about 50%; inactive = the rest.

Screening Cc1cccc(Nc2nnc(-c3ccc(N4CCOCC4)c([N+](=O)[O-])c3)c3ccccc23)c1 returned Wnt bcat act inactive, Dyrk1A ADPGlo inactive, INS-1E GSIS act inactive, miR122 inh inactive, NSD2 inh 53, MITF act inactive and Alpha artifact inactive.
CCc1nnc(NS(=O)(=O)c2ccc(NC(=O)c3ccc(Cl)cc3)cc2)s1 was read as Wnt bcat act inactive, Dyrk1A ADPGlo inactive, INS-1E GSIS act inactive, NSD2 inh inactive and MITF act inactive.
`O=S(=O)(c1ccc2c(c1)nc1n2CCC1)N1CCOCC1` gave Wnt bcat act inactive, Dyrk1A ADPGlo inactive, miR122 inh inactive, NSD2 inh 92 and Alpha artifact inactive.
Cc1ccc(/C(N)=N/OC(=O)/C=C/c2ccccc2)cc1 was read as Wnt bcat act inactive, Dyrk1A ADPGlo inactive, miR122 inh inactive, NSD2 inh inactive and MITF act inactive.
COc1ccc(-c2nc(CC(=O)O)cs2)cc1OC was read as NSD2 inh inactive.
`NC1=CC(=O)C(=O)c2ccccc21` gave Wnt bcat act inactive, Dyrk1A ADPGlo inactive, INS-1E GSIS act inactive, miR122 inh inactive, NSD2 inh 100, MITF act inactive and Alpha artifact inactive.
For O=C1C(Nc2cccc(O)c2)=C(N2CCCCC2)C(=O)c2ccccc21 the results were Wnt bcat act inactive, Dyrk1A ADPGlo inactive, miR122 inh inactive, NSD2 inh 64.1, MITF act inactive and Alpha artifact inactive.
`c1ccc(-c2cc(-c3ccccc3)n3ncnc3n2)cc1` gave Wnt bcat act inactive, Dyrk1A ADPGlo inactive, INS-1E GSIS act inactive, miR122 inh inactive, NSD2 inh 50, MITF act inactive and Alpha artifact inactive.
`O=C1CN(Cc2ccc(F)cc2)C[C@@H]2[C@H](c3ccc(Br)cc3)[C@H](CO)N12` gave INS-1E GSIS act inactive.
Screening COc1cccc(NC(=O)c2cc3ccccc3oc2=O)c1 returned Wnt bcat act inactive, Dyrk1A ADPGlo inactive, INS-1E GSIS act inactive and NSD2 inh inactive.
For C[C@H](CO)N1C[C@H](C)[C@H](CN(C)Cc2ccc(C(=O)O)cc2)OCCCC[C@H](C)Oc2ccc(NS(=O)(=O)c3cccs3)cc2C1=O the results were INS-1E GSIS act inactive and miR122 inh inactive.
`Cn1c(CCNC(=O)c2ccccc2)nc2cc(NC(=O)c3ccco3)ccc21` gave Wnt bcat act inactive, Dyrk1A ADPGlo inactive, miR122 inh inactive and NSD2 inh inactive.
O=C(CCN1CCCCC1)NCC[C@@H]1CC[C@@H](NC(=O)C2CCCC2)[C@@H](CO)O1 was read as INS-1E GSIS act inactive.
Screening Cc1ccc(C(C[N+](=O)[O-])c2c(C)[nH]n(-c3ccccc3)c2=O)cc1 (centres undefined) returned Wnt bcat act inactive, Dyrk1A ADPGlo inactive, INS-1E GSIS act inactive, miR122 inh inactive, NSD2 inh 103, MITF act inactive and Alpha artifact inactive.
For CC1CCN(C(=O)CN(Cc2ccc(Cl)cc2)S(C)(=O)=O)CC1 the results were Wnt bcat act inactive, Dyrk1A ADPGlo inactive, INS-1E GSIS act inactive, miR122 inh inactive, NSD2 inh 61.7, MITF act inactive and Alpha artifact inactive.
Screening O=C1CC2(CCCCC2)CC(=O)N1CCc1ccccc1 returned Wnt bcat act inactive, Dyrk1A ADPGlo inactive, INS-1E GSIS act inactive, NSD2 inh 74.5, MITF act inactive and Alpha artifact inactive.
`O=c1c2ccc([N+](=O)[O-])cc2sn1-c1ccccc1` gave NSD2 inh 59 and Alpha artifact inactive.
COc1ccc(-n2nnc3c(=O)n(CC(=O)N4CCCc5ccccc54)cnc32)cc1 was read as Wnt bcat act inactive and Dyrk1A ADPGlo inactive.
For Cc1ccccc1-c1ocnc1C(=O)Nc1ccccc1NC(=O)c1ccccn1 the results were Wnt bcat act inactive, Dyrk1A ADPGlo inactive, INS-1E GSIS act inactive, miR122 inh inactive, NSD2 inh 74, MITF act inactive and Alpha artifact inactive.
